Experimental data reported in PubChem BioAssay AID1117319 (Southern Research Institute, 2015).
Values joined by “and” are separate entries in the source; they are usually repeats but may differ in a detail not shown here. Equal values may be shown once. In all, about 260,000 compounds went through this assay and about 1,500 (0.58%) were called active. Not shown: some 5% with an inconclusive outcome.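 How the source made its calls: active means inhibition above a set limit at one or more doses, reproduced on every date tested; inconclusive means results disagree between test dates, or hit never tested in dose response; inactive means the rest.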 Not all results are given here. Measured potencies and affinities stand elsewhere.

These compounds were tested against Virion infectivity factor (Human immunodeficiency virus type 1 group M subtype B (isolate BH10)) + Virion infectivity factor (Human immunodeficiency virus type 1 group M subtype B (isolate BRU/LAI)) + Virion infectivity factor (Human immunodeficiency virus type 1 group M subtype B (isolate PCV12)) + Virion infectivity factor (Human immunodeficiency virus type 1 group M subtype B (isolate HXB2)) + DNA dC->dU-editing enzyme APOBEC-3G (Homo sapiens) (UniProt P69720+P69721+P69722+P69723+Q9HC16) (assay: HIV-1 Vif–A3G interaction blockers – biochemical, TR-FRET, GST-Vif 1-94, biotin-A3G peptide, dose response retest, primary screen (AID 1117319;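 further: Vif residues 1-94 fused to GST binding biotinylated APOBEC3G peptide 110-148; 0% = full assay without inhibitor and 100% = GST in place of GST-Vif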)). Details: TR-FRET GST-Vif / biotin-A3G peptide binding; active compounds read high.

inhibition, inactive:
COCCN(C(=O)COC(=O)c1cc2ccccc2cc1O)c1c(N)n(Cc2ccccc2)c(=O)[nH]c1=O 0.53%
CCOc1ccc(C(=O)Nc2ccc(N3CCCC3)cc2)cc1 -1.32%
CCOc1c(Cl)cc(CNc2ccc(N3CCCC3)cc2)cc1OC -0.34%
Cc1ccc2cc(CN(CCN(C)C)C(=S)Nc3ccccc3)c(=O)[nH]c2c1C 17%
CCOc1ccc(C2CC(=O)NC(SC)=C2C#N)cc1 (centres undefined) -1.81%
CS/C(=N\S(=O)(=O)c1cccs1)Nc1ccc(Cl)cc1 3.6%
COc1ccc(C2C(C(=O)Nc3ccc(F)cc3)=C(C)Nc3nc(CCCO)nn32)cc1 (centres undefined) -0.37%
COc1ccc(OC)c(C2C(C(=O)Nc3ccccc3OC)=C(C)Nc3nc(CCCO)nn32)c1 (centres undefined) 18.4%
OCCN(CCO)c1ccc2ccccc2c1 9.83%
Nc1ccc(C(=O)N(CCO)CCO)cc1 2.26%
CN(CC(=O)Nc1ccc(F)cc1)C(=O)C1CCCC1 -2.12%
O=C(Cn1c(=O)n(Cc2ccco2)c(=O)c2c3c(sc21)CCCC3)Nc1ccccc1 -1.14%
O=c1c2c3c(sc2n(CCN2CCCCC2)c(=O)n1Cc1ccco1)CCCCC3 30.5%
FC(F)(F)c1cnc(Oc2ccc(-c3nnco3)cc2)c(Cl)c1 -4.28%
Oc1ccc(Br)cc1/C=N/n1c(COc2ccccc2)n[nH]c1=S 23.7%
Cc1ccc(S(=O)(=O)Cc2ccc(C(=O)NCc3cccs3)o2)cc1 2.29%
CSc1ccccc1NC(=O)c1cccnc1 -0.88%
CCN=c1scc(C)n1/N=C/c1cc(Br)c(O)c(OC)c1 10.6%
CCN=c1scc(C)n1/N=C/c1ccsc1 24.1%
CN=c1scc(C)n1/N=C/c1ccc(O)cc1 3.18%
CN=c1scc(C)n1/N=C/c1ccc(O)cc1O 6.79%
CN=c1scc(C)n1/N=C/c1cc(Br)c(O)c(Br)c1 27.7%
C=C(C)CN=c1scc(C)n1/N=C/c1ccco1 7.84%
O=C(Oc1coc(CSc2ncccn2)cc1=O)c1cccc([N+](=O)[O-])c1 -1.78%
O=C(Cc1ccccc1[N+](=O)[O-])NCC(=O)c1ccc2c(c1)OCO2 -9.24%
CC(CCc1ccccc1)N(C)CC(O)c1cccc([N+](=O)[O-])c1 (centres undefined) -11.1%
Nc1ccn([C@@H]2O[C@H](CNCc3cccc(OC4CCCC4)c3)[C@@H](O)[C@H]2O)c(=O)n1 3.81%
COc1ccc([C@@H]2C[C@@H](c3ccccc3)Oc3cc(OC)cc(OC)c32)cc1 -2.19%
Clc1ccc(OCCCc2nc(-c3cccnc3)no2)c(Cl)c1 21.6%
CC(C)c1ccc(-c2nc(N3CCCCC3)[nH]c(=O)c2C#N)cc1 -2.18%
N#Cc1c(N2CCN(c3ccc(F)cc3)CC2)nc(N)c2c(N)nc3c(c12)CC(=O)N3C1CC1 1.08%
CN(CCC#N)C(=O)COC(=O)c1ccc(Cl)cc1O 6.5%
COc1ccc(-n2nnnc2-c2cnc3cc4c(cc3c2C)OCO4)cc1 2.05%
O=C(Cn1c2c(c(-c3ccccc3Cl)cc1=O)CCC2)NCCCN1CCOCC1 22.2%
CCCCNC(=O)Cn1c2c(c(-c3ccccc3Cl)cc1=O)CCC2 11.2%
CC(=O)c1ccc(NC(=S)N2CCCC(C(F)(F)F)C2)cc1 (centres undefined) -3.97%
Cc1ccc(C2C3=C(CCCC3=O)Nc3[nH]c(=S)[nH]c(=O)c32)cc1 (centres undefined) 15.3%
COC(=O)C1=C(C)Nc2[nH]c(=S)[nH]c(=O)c2C1c1ccc(O)cc1 (centres undefined) -3.71%
COc1ccc(Nc2ccc([N+](=O)[O-])cc2[N+](=O)[O-])cc1 -7.01%
O=C(NC(=O)c1ccccc1)NC1(C(F)(F)F)OCCO1 -4.29%
O=C(NCC1CCCO1)C(c1cccnc1)N(C(=O)Cc1cccs1)c1ccccc1 (centres undefined) 28.6%
Cc1ccc2c(c1)CC1(CN2C)C(=O)OC(C)(C)OC1=O 24.2%
COc1ccc2c(c1)C(=O)N(c1ccc(C)cc1)C(=O)C2 1.47%
Cc1ccc(CC2S/C(=N/N=C/c3ccco3)NC2=O)cc1 (centres undefined) 4.38%
Cc1n[nH]c(=O)n1-c1ccc(C(C)C)cc1 -7.48%
CC(C)c1ccc(CN(C(=O)/C=C/c2ccco2)C2CCS(=O)(=O)C2)cc1 (centres undefined) 30.9%
O=C1NC(=O)C(=CC=Cc2ccccc2)S1 2.69%
CCc1ccc(N2C(=O)C3ON(c4ccccc4)C(c4ccco4)C3C2=O)cc1 (centres undefined) -3.31%
CC1=NN(c2ccccc2)C(=O)/C1=C/C=C/c1ccccc1 5.22%
Cc1ccc(N2C(=O)c3n[nH]c(C)c3C2c2ccco2)cc1 (centres undefined) -7.3% and 4.08%
CCOC(=O)C1=C(C)N(c2ccc(OCC)cc2)C(=O)/C1=C\c1ccco1 10.7%
COc1ccc2[nH]c(C(=O)Nc3cccc(C)n3)cc2c1 -5.53%
CCOc1cc(C#N)ccc1OCC(=O)N1CCN(C(=O)c2cccs2)CC1 -1.5%
Cc1cccc(C)c1OCC(=O)NCC1CCCO1 (centres undefined) -4.95%
CCOCCCNC(=O)/C=C1\Sc2ccccc2N(Cc2ccccc2F)C1=O -8.36%
CCOC(=O)c1ccccc1NS(=O)(=O)c1ccc(S(=O)(=O)N2CCCC2)cc1 2.58%
O=C(NNC(=O)c1cccc(-n2cccc2)c1)c1ccccc1 7.05%
O=C(NNC(=O)c1cccc(-n2cccc2)c1)c1ccc(F)cc1 16%
CN(CC(=O)Nc1cccc(F)c1)C(=O)c1ccc(C(=O)c2ccccc2)cc1 0.25%
Cc1ccc(C)c(NC(=O)CN(C)C(=O)c2cccc(S(=O)(=O)N(C)C)c2)c1 5.71%
CN(CC(=O)Nc1cccc(F)c1)C(=O)c1cccc(N2C(=O)CCC2=O)c1 -2.88%
Cc1ccc(C)c(NC(=O)CN(C)C(=O)c2cccc(N3C(=O)CCC3=O)c2)c1 -0.71%
COc1ccc(NC(=O)CN(C)C(=O)c2cccc(Oc3ccccc3)c2)cc1 -4.86%
COc1ccc(NC(=O)CN(C)C(=O)c2ccc3ccccc3c2)cc1 7.66%
